Experimental data: PubChem BioAssay AID602247 (The Scripps Research Institute Molecular Screening Center, 2012)
About 80 (0.02%) of roughly 360,000 compounds were called active. This is one part of a sample in which actives are shown more often than they occur. A number with no mark means an inactive call.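 Rule for the calls: active = activation above the run cutoff, the mean activation of all test compounds plus 3 SD (cut at about 40% in these data); inactive = the rest.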

assay: ATP EC20 calcium response enhancers, parental CHO-K1 – cell-based, Fluo-8 calcium fluorescence, full deck, 1536-well, counter-screen for M1 PAM project, primary screen (AID 602247); conditions: parental CHO-K1, ATP EC20, Fluo-8 calcium fluorescence; at 3 µM; active compounds read high; 0% at ATP EC20, 100% at ATP max;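 note: peak over basal fluorescence ratio in a 140 s read after ATP addition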

Row | Structure (SMILES) | activation
1 | COCCCNS(=O)(=O)c1cccc(S(=O)(=O)c2cccc(S(=O)(=O)NCCCOC)c2)c1 | -13.2%
2 | CCN1C(=NCC(C)C)N[C@@H](CCc2ccccc2)[C@H](C(=O)NCC(C)C)[C@H]1C | 8.06%
3 | Cc1ccc(N2CCN(c3ccc(C)cc3)C2c2ccccn2)cc1 | -7.38%
4 | CCOc1cc(/C=N/NC(=O)c2cc(-c3ccccc3)nc3ccccc23)ccc1O | 40.7% (active)
5 | C=CCOc1ccccc1NC(=O)CN1C(=O)CNC1=O | 13.6%
6 | COc1ccc(CN2C(=O)CC(Cc3ccc(C)cc3)C2=O)cc1OC (stereo not given) | 0.86%
7 | CC(C)COc1ccc(C(=O)OCC(=O)NCCC2=CCCCC2)cc1 | 0.12%
8 | CC(CC(=O)N1CCN(S(=O)(=O)c2ccccc2)CC1)n1cncn1 (stereo not given) | 23.5%
9 | Cn1c(=O)oc2cc(S(=O)(=O)N3CCC(C(=O)Nc4ccc(OC(F)(F)F)cc4)CC3)ccc21 | 29.6%
10 | C/C(=N\NC(=O)COc1ccc(C)cc1[N+](=O)[O-])c1ccc2c(c1)OCCO2 | 4.27%
11 | NC(=O)C1CCN(Cc2nc3c(Br)cc(Br)cc3c(=O)[nH]2)CC1 | 8.89%
12 | O=C(/C=N/O)Nc1ccccc1 | 6.67%
13 | CCC(=O)c1ccc(OCC(=O)N(CC)CC2COc3ccccc3O2)cc1 (stereo not given) | 15.6%
14 | C[C@H]([C@@H](O)[C@@H](O)[C@@H](C)C(C)(C)C)[C@H]1CC[C@H]2C3CC[C@H]4C[C@H](OS(=O)(=O)O)[C@@H](OS(=O)(=O)O)C[C@]4(C)[C@H]3CC[C@]12C (stereo not given in full) | 46.3% (active)
15 | O=S(=O)(c1cccc(C(F)(F)F)c1)N1c2ccccc2-n2cccc2C1c1cccnc1 (stereo not given) | 10.8%
16 | Cc1ccc(SCCN2C(=O)NC(C)(C)C2=O)cc1 | 11.2%
17 | CC(=O)NC1=NC(=O)CS1 | 15.2%
18 | Cc1cccc(N2C(=O)C3C(c4ccccc4)OC4(C(=O)c5ccccc5C4=O)C3C2=O)c1 (stereo not given) | 10.9%
19 | COC(=O)c1cc(S(=O)(=O)NC2CCN(Cc3ccccc3)CC2)cn1C | 3.07%
20 | O=[N+]([O-])c1ccc(N2CCN(c3ccc(F)cc3)CC2)cn1 | -7.83%
21 | COc1ccccc1NC(=O)C(CC(=O)O)Cc1cc(C)cc(C)c1 (stereo not given) | 22.4%
22 | Cc1ccc(-c2nnc(Nc3ccc(C(=O)N(C)C)cc3)c3ccccc23)cc1S(N)(=O)=O | -6.44%
23 | COCCNC(=O)CSc1nc2c(n1-c1ccccc1)CCCC2 | 10.3%

Row | Structure (SMILES) | activation
24 | O=C(CCCCCn1c(=S)[nH]c2ccsc2c1=O)NC1CCCCC1 | 16.9%
25 | CCOc1ccc(S(=O)(=O)N(CC(=O)O)c2ccccc2)cc1 | 12.9%
26 | COc1ccc(-n2ncc3c2CC(C)(C)CC3NC(=O)CCc2c(C)noc2C)cc1 (stereo not given) | -2.15%
27 | COc1cc(C(=O)OC(C)C(=O)NCC2CCCCC2)cc(NC(=O)c2ccco2)c1OC (stereo not given) | 7.38%
28 | Cc1ccc(C(=O)O)cc1N1C(=O)CCCC1=O | 17.6%
29 | C/C(N)=C(\C#N)C(=O)NCCc1ccccn1 | 21.8%
30 | O=C(O)c1cccc2c1C(=O)N(C1CCCCC1)C2 | 12.5%
31 | Cc1ccc2nc(NC(=O)C3CSC4(C)CCC(=O)N34)sc2c1 (stereo not given) | -12.5%
32 | COc1ccc(S(=O)(=O)N2CCN(C(=O)c3cc(C)oc3C)CC2)cc1 | 20.2%
33 | O=C(Nc1ccccc1)c1nnsc1S(=O)(=O)c1ccc(Cl)cc1 | -4.32%
34 | O=C(Cn1cc(C(F)(F)F)ccc1=O)N/N=C/c1ccc(Cl)cc1Cl | 3.42%
35 | COc1ccc(C2/C=C\CN(S(=O)(=O)c3cccs3)CC(=O)N2Cc2ccc(F)cc2)cc1 (stereo not given) | -11.5%
36 | Cc1noc(NS(=O)(=O)c2ccc(NC(=O)c3oc4ccc(F)cc4c3C)cc2)c1C | 14.4%
37 | CCN(CC)Cc1cc(C(C)=O)ccc1O | -6.07%
38 | O=C(NC12CC3CC(CC(C3)C1)C2)N1CCCC(CO)C1 (stereo not given) | 11.3%
39 | NC1=NC(=O)C2(COC(c3ccccc3Cl)OC2)S1 (stereo not given) | 19%
40 | C[C@H](NC(=O)[C@@H]1CCCN1C(=O)[C@@H]1CCCN1C(=O)c1ccccc1)c1ccccc1 | 20.5%
41 | COc1ccc(OC)c(NC(=O)CSc2nc3cccnc3n2C)c1 | 9.99%
42 | CC(=O)NC1C(Oc2ccc(C)cc2)OC2COC(c3ccco3)OC2C1O (stereo not given) | -5.49%
43 | COc1cccc(NC(=O)C(=O)c2cn(CC(=O)N3CCOCC3)c3ccccc23)c1 | -2.46%
44 | Cc1ccc(C(=O)N[C@H](C(=O)N2CCN(c3ncccn3)CC2)C(C)C)cc1 | 21.1%
45 | CCOc1ccccc1N1CCN(C(=S)Nc2ccc(S(N)(=O)=O)cc2)CC1 | 17.3%
46 | COc1ccc(C2=NOC(Cn3nc(C(=O)NCc4ccc5c(c4)OCO5)cc3-c3ccccc3)C2)cc1 (stereo not given) | 14.9%

Row | Structure (SMILES) | activation
47 | CCCCCc1c(Cc2ccccc2)ncn1CCc1ccccc1OC | 3%
48 | CCCNC(=S)N1CCCC(c2nc3ccccc3[nH]2)C1 (stereo not given) | 14.2%
49 | CC(C)C(=O)N1CC(=O)Nc2ccc(F)cc2C1c1ccc(F)cc1 (stereo not given) | 3.77%
50 | Cc1c(C#N)c2ncn(CC#N)c(=O)c2n1-c1ccccc1 | 10.7%
51 | COc1ccc(S(=O)(=O)N2CN(CCc3ccc(OC)c(OC)c3)c3nc4ccccc4nc32)cc1 | 1.88%
52 | CCOC(=O)c1ccc(N2C(=O)CC(Sc3nc(O)c(CC)c(=O)[nH]3)C2=O)cc1 (stereo not given) | 11.8%
53 | O=S(=O)(NCc1ccc2c(c1)OCO2)c1cccc2nsnc12 | -1.4%
54 | COc1ccccc1C(=O)N/C(=C/c1ccc2c(c1)OCO2)C(=O)Nc1cccc(C(=O)O)c1 | -17.7%
55 | CCCN1CNC(=S)N(CCc2ccccc2)C1 | -4.97%
56 | Cc1ccc(NC(=O)C2(N3CCC3=O)CCCCC2)cc1 | 30.7%
57 | Nc1scc(-c2ccncc2)c1Cl | 13.6%
58 | Cc1ccc(NC(=O)NC(=O)N(C2CCCCC2)S(=O)(=O)c2ccccc2)cc1 | 15.3%
59 | O[C@H]1CN(Cc2cccs2)[C@@H](c2ccc(Cl)cc2)C[C@@H]1n1cc(C2CC2)nn1 | 1.81%
60 | O=C(NC1CC2CCCC(C1)N2C(=O)N1CCCCC1)C1CCCCC1 (stereo not given) | 7.85%
61 | O=C(N[C@H]1C/C=C\C(c2cccc(F)c2)N(Cc2ccccc2)C(=O)C1)OCC1c2ccccc2-c2ccccc21 (stereo not given in full) | -2.24%
62 | CCC(C(=O)Nc1ccc(C(C)C)cc1)c1ccccc1 (stereo not given) | 7.1%
63 | O=C(CSc1nnc(-c2cccs2)n1Cc1ccco1)c1ccc2c(c1)OCO2 | 22.8%
64 | Cc1ccc(Cn2cc(C(=O)NN)c(=O)c3ccc(F)cc32)cc1 | -28.1%
65 | CCC(C(=O)NC1CCCC1)N(C(=O)Cn1nnc(-c2ccc(C)o2)n1)c1ccc(OC)c(OC)c1 (stereo not given) | -0.54%
66 | Cc1ccc(/C=C2\CCn3c2nc2cc(C(=O)O)ccc2c3=O)c(C)c1 | 17.1%
67 | CC1(C(=O)NS(=O)(=O)c2cccs2)CCN1C(=O)Cc1ccc(-c2ccccc2)cc1 (stereo not given) | 13%
68 | CC(C)CC(=O)c1c[nH]c(C(=O)NCc2ccccc2)c1 | 0.92%
69 | C=CCn1c(COc2ccccc2F)nnc1SCC(=O)N1CC(=O)Nc2ccccc21 | 15.7%

Row | Structure (SMILES) | activation
70 | Cc1ccc(N2C(=O)CC(N3CCSCC3)C2=O)c(C)c1 (stereo not given) | 0.16%
71 | O=C(NC1CCCC1)C(c1ccc(N2CCOCC2)cc1)N(C(=O)c1ccco1)c1ccccc1F (stereo not given) | 4.16%
72 | Cc1nc2ccccn2c(=O)c1NC(=O)c1ccc(Br)o1 | 7.36%
73 | COC(=O)Cn1cnc2scc(-c3ccc(C)c(C)c3)c2c1=O | 12.6%
74 | CC(NC(=O)c1cc2cc(Cl)ccc2oc1=N)c1ccccc1 (stereo not given) | 4.16%
75 | O=C(CN1CCN(C(=S)NC2CCCC2)CC1)Nc1ccc(Oc2ccccc2)cc1 | -1.33%
76 | O[C@H]1C[C@H](c2ccc(Cl)cc2)N(Cc2cccs2)C[C@@H]1n1cc(C2CC2)nn1 | 47.2% (active)
77 | O=C(c1ccc(=O)[nH]c1)N(Cc1ccco1)C1(C(=O)NC2CCCCC2)CCCCC1 | 7.15%
78 | O=C(NCc1ccccc1)C(c1ccco1)N(C(=O)c1csnn1)c1ccccc1F (stereo not given) | -7%
79 | Cc1ccc(C)c(NC(=O)C2CC(=O)N(C(C)C)C2)c1 (stereo not given) | 12.2%
80 | C[C@@H]1CN([C@@H](C)CO)C(=O)c2cc(NS(C)(=O)=O)ccc2O[C@@H](C)CCCCO[C@H]1CN(C)C(=O)Nc1ccc2c(c1)OCO2 | 5.94%
81 | CCOc1cc(/C=N/NC(=O)c2c(C)nc3ccc(Cl)cn23)ccc1O | -3.92%
82 | COc1cccc(-c2nc3n(n2)C(c2ccccc2Cl)C(C(N)=O)=C(C)N3)c1 (stereo not given) | 3.28%
83 | O=C(NNS(=O)(=O)c1ccc([N+](=O)[O-])cc1)C1CCCCC1 | -9.25%
84 | COc1cc(OC)cc(C(=O)NNC(=O)CNC(=O)c2ccc(Br)o2)c1 | -26.2%
85 | Cc1ccc(C)c(OCCC(=O)Nc2cccc(S(=O)(=O)N3CCCC3)c2)c1 | 10.7%
86 | CN1CCN(c2cc(=O)n(-c3ccc(Cl)cc3)c(=O)[nH]2)CC1 | 1.64%
87 | CCc1ccc(OCC(=O)NCC(c2ccc(Cl)cc2)N2CCCCC2)cc1 (stereo not given) | 11%
88 | COc1ccc(S(=O)(=O)N2CCOCC2)cc1NC(=O)CSc1ncnc2ccccc12 | -10.6%
89 | NC(=O)c1ncn([C@@H]2O[C@H](CN=C3NS(=O)(=O)c4ccccc43)[C@@H](O)[C@H]2O)n1 | 12.9%
90 | O=C(CN(c1ccccc1)S(=O)(=O)c1ccc(Cl)cc1)Nc1ccccc1C(=O)N1CCCC1 | 8.26%
